# In all, about 360,000 compounds went through this assay and about 430 (0.12%) were called active.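 How the source made its calls: active means inhibition above the campaign mean plus 3 SD, with each screening campaign given its own cutoff (cut at about 60% in these data); inactive means the rest.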 This excerpt belongs to a sample that is enriched for actives.
# Target: Nuclear receptor coactivator 1 (Homo sapiens) (UniProt Q15788)
# Test: NCOA1 GAL4-fusion reporter inhibition – cell-based, luminescence, primary screen (AID 588354);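 further: 0% = DMSO treated cells and 100% = gossypol at 36 µM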
# Conditions: HEK293 GAL4-SRC1 luciferase reporter, at 3.6 µM, active compounds read high
# Sequence of Nuclear receptor coactivator 1 (Homo sapiens) (Q15788 whole entry, looked up, the tested form may be a part): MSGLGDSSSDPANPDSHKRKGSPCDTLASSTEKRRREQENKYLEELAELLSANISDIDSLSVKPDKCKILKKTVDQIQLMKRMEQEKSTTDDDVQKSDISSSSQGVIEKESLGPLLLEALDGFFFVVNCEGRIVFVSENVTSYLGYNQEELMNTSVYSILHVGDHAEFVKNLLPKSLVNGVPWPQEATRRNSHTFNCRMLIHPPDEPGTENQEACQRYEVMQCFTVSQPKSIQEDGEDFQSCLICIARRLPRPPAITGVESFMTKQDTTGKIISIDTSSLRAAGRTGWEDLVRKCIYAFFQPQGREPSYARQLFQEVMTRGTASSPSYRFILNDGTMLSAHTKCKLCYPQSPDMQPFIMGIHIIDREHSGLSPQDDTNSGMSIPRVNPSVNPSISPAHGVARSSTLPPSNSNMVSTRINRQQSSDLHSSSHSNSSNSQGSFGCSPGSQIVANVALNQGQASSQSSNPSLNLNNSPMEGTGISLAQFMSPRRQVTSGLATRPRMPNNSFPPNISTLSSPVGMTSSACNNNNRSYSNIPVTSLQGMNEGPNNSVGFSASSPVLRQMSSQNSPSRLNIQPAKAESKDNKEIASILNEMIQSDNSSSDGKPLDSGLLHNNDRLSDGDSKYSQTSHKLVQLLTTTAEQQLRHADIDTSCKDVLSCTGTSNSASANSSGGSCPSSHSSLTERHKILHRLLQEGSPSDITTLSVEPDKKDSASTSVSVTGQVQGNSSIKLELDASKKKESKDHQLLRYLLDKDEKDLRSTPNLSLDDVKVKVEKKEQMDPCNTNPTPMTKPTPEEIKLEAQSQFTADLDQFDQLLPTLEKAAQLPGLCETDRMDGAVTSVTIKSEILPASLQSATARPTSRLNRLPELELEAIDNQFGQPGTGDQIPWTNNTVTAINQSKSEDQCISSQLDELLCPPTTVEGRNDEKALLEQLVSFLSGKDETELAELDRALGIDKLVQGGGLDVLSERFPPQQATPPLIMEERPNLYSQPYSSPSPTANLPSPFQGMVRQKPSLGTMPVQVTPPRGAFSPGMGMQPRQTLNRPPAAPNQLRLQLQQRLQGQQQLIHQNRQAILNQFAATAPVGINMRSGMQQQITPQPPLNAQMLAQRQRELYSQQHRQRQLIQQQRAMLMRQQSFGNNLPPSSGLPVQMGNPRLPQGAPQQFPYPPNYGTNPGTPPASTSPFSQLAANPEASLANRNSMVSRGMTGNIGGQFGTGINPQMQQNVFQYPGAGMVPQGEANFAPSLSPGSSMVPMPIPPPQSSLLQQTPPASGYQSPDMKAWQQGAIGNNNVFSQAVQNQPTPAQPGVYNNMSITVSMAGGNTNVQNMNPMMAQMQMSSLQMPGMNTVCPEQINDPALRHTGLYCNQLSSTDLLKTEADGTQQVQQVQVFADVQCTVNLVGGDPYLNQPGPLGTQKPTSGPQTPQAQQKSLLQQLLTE
row,Compound,inhibition
1,Cc1cccc(-n2c(C)nc3cc(C(=O)N4CCC5(CC4)OCCO5)ccc32)c1,7.63% (inactive)
2,CCC(C)(O)C(=O)OC1C(=O)OC2CC3C(C)=CC(=O)C(O)C3(C)C3C4(O)OCC23C1C(C)C4O (stereo not given),95.5% (active)
3,CNC(=O)N(C)c1nnc(C(C)(C)C)s1,-3.52% (inactive)
4,CCC1(C)CC(CCNCc2ccc(N(C)C)cc2)(c2ccc(F)cc2)CCO1 (stereo not given),-23.1% (inactive)
5,CCOC(=O)CC(SP1(=S)OCC2(CCCCO2)C(C2CCCCO2)O1)C(=O)OCC (stereo not given),-3.46% (inactive)
6,CCOc1ccc(-c2cc(C)[n+](CCN(CC)CC)c(-c3ccc(OCC)cc3)c2)cc1,62% (active)
7,Cc1ccccc1NC(=O)COC(=O)c1cc(C)n(C2CC2)c1C,-22.1% (inactive)
8,CC(=O)OC1C2(CC3N4C(=O)C5(CO)SSC4(CC31O)C(=O)N5C)OC(C)C(C)(C)C2=O (stereo not given),23.6% (inactive)
9,O=C(COc1ccc2ccccc2c1)N1CCN(Cc2ccncc2)CC1,-6.36% (inactive)
10,Cn1cc(C(=O)OCC(=O)N2CCCC2)c2ccccc21,-5.08% (inactive)
11,COC1C(O)C(C)OC(OC2CCC3(C=O)C(CCC4C3CCC3(C)C(C5=CC(=O)OC5)CCC43O)C2)C1O (stereo not given),90.4% (active)
12,COC(=O)C1=C(c2ccc(Cl)c(C(F)(F)F)c2)C[C@@H]2CC[C@H]1N2C(=O)NC(C)C,1.75% (inactive)
13,CC1CCC(N(C)C2CCN(C)CC2)CC1 (stereo not given),9.39% (inactive)
14,N[C@@H](Cc1c[nH]c2ccccc12)c1nnc(SCc2c(F)cccc2Cl)o1,-58.9% (inactive)
15,C[C@]12CC[C@H](O)C[C@H]1CC[C@@H]1C2CC[C@]2(C)[C@@H](C3=CC(=O)OC3)[C@@H](O)C[C@]12O (stereo not given in full),53.1% (inactive)
